For 27 compounds, outcome and Potency results are on record in PubChem BioAssay (NCATS).

Assay [1] in a line: qHTS for Inhibitors of Ubiquitin-specific Protease USP2a Using CHOP2 as the Reporter: K633 Counterscreen (AID 652168). Further: series mostly up to about 57 µM. The method, boiled down: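 Detection-system control: fluorescence of K48-linked DiUb-4IQF substrate (100 nM as added) tracked over time, Ex 525/Em 598, with pinned compounds and no enzyme, in pH 8 Tris buffer containing beta-mercaptoethanol and 0.05% Chaps.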
On the technique in general: In qHTS, concentration-response curves come from the screen itself.

The nature of assay [2]: qHTS for Inhibitors of Ubiquitin-specific Protease USP2a Using CHOP2 as the Reporter: Cytotox Assay (AID 652170). Further: nearly all actives have a fitted effect of over 70% in size. Further: potency means the concentration at half of the fitted maximal effect. The method, boiled down: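 Cytotoxicity read as ATP luminescence (CellTiter-Glo) after 72 hr compound treatment at 37 deg C. Cells: HCT116, 600/well in DMEM plus 10% FBS. Normalization between DMSO-treated cells and cell-free wells.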
Assay [3] has as its target Ubiquitin carboxyl-terminal hydrolase 2 (Homo sapiens) (UniProt O75604). Kind of assay: qHTS for Inhibitors of Ubiquitin-specific Protease USP2a Using CHOP2 as the Reporter: K484 Substrate (AID 652173).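 Further: cleavage of internally quenched K48 di-ubiquitin substrate measured as rising fluorescence over time; nearly all actives have a fitted effect of over 70% in size.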 Further: potency means the concentration at half of the fitted maximal effect. The gist of the method:
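Kinetic fluorescence (Ex 525/Em 598) tracked cleavage of an internally quenched K48 di-ubiquitin substrate, added as a 100 nM solution. The enzyme was added as a 5 nM USP2 solution before compound pinning, with no-enzyme controls. Buffer: Tris pH 8, beta-mercaptoethanol, CHAPS.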

The target of assay [4] is Calcium and integrin-binding protein 1 (Homo sapiens) (UniProt Q99828). Nature of the assay: Primary qHTS for Identification of Calcium Integrin Binding Protein 1 (CIB1) Competitor (AID 1508620).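 Further: GST tagged CIB1 binding a fluorescein labelled alphaIIb integrin peptide tracer; top concentration of the series differs between compounds.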 The method, boiled down:
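Fluorescence polarization competition: CIB1-GST (1 uM final) preincubated with compound 15 min at room temperature, then FITC-labeled alphaIIb peptide (100 nM final) added for another 15 min. Polarization read at Ex 480/Em 540.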

In assay [5] the target is Mitogen-activated protein kinase 10 (Mus musculus) (UniProt Q61831). Kind of assay: JNK3 AlphaScreen Assay (AID 530; active means well fitted curve in either direction with a large enough effect, not every such curve was filed as active;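 further: kinase came from lysate of stimulated human HepG2 cells; signal reports phosphorylation of biotinylated GST-cJun 1-79 at Ser73 with 10 µM ATP; series mostly up to about 57 µM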). The method, boiled down: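 Biotinylated GST-cJun(1-79) served as substrate for JNK3 in HepG2 lysates stimulated with IL-1beta and TNF-alpha. ATP was 10 uM final, pH 7.6. Ser73 phosphorylation was quantified by AlphaScreen (680 nm excitation).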
Assay [6] has as its target Cytochrome P450 3A4 (Homo sapiens) (UniProt P08684). Kind of assay: qHTS Assay for Activators of Cytochrome P450 3A4 (AID 885). Further: nearly all actives have a fitted effect of over 65% in size. The method, boiled down:
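Activators are scored by enhanced luminescence from CYP3A4 conversion of luciferin-PPXE (25uM, equal to KM) to luciferin, after 60 min at RT with an NADPH-regenerating system.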

Several values for one entry are separate records, joined by “and”; a condition that tells them apart may be missing. Equal entries are not always repeated. Results filed as inconclusive are left out. A call without a number means that no potency is given here. Activity calls are given as the source filed them. Unless noted, the call rests on the fitted dose curve; in most records, active means well fitted curve in the direction sought with a large enough effect; inconclusive means small, poorly fitted or top-dose-only effect, or another doubt; inactive means no such curve, though single readings can be large; an effect the other way counts as inactive or inconclusive.

Chain of Ubiquitin carboxyl-terminal hydrolase 2 (Homo sapiens) (O75604 whole entry, looked up): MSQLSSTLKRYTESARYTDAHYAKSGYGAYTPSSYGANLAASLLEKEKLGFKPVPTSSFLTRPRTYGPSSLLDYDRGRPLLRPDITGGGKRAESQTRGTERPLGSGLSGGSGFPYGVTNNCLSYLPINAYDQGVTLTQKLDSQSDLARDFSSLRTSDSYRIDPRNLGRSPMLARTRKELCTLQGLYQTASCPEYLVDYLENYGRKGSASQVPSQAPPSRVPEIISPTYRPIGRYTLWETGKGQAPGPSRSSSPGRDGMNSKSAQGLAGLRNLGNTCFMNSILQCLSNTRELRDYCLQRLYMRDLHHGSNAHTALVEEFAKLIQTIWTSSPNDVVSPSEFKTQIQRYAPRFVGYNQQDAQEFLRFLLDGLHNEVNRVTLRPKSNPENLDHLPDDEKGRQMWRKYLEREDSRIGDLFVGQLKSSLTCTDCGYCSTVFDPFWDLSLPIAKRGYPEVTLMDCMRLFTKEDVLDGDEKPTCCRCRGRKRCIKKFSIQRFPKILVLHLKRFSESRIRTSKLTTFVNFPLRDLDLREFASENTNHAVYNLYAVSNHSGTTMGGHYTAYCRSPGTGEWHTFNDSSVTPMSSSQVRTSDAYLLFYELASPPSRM
Chain of Calcium and integrin-binding protein 1 (Homo sapiens) (Q99828 whole entry, looked up): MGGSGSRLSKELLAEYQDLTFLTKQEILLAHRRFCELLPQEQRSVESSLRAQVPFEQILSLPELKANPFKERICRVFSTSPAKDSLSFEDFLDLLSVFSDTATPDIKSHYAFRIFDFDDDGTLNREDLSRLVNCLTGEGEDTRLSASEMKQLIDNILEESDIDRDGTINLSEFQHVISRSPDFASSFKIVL
Chain of Cytochrome P450 3A4 (Homo sapiens) (P08684 whole entry, looked up): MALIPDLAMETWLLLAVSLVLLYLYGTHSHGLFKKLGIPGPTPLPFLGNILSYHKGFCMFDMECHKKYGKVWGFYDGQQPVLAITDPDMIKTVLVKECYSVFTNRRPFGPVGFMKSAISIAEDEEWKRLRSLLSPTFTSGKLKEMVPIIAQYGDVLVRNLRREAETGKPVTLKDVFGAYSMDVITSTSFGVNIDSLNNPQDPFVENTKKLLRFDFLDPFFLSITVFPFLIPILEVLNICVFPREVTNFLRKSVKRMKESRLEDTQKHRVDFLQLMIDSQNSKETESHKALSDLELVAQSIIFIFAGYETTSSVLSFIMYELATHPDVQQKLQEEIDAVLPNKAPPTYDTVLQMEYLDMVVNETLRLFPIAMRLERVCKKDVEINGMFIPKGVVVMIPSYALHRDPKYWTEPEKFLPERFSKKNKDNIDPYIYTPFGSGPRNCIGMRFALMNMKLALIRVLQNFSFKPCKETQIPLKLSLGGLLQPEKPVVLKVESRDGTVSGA

As for `Clc1nc(CN2CCOCC2)nc2sc3c(c12)CCCC3`, the compound was called inactive in assay [1]. Besides, the Potency entry in assay [2], in assay [3] and in assay [4] was “inactive” throughout.
`Cc1ccc(S(=O)(=O)Nc2cnccc2C(=O)Nc2ccc(N3CCOCC3)cc2)cc1`: the call in assay [1] was inactive. Besides, the Potency entry in assay [2] and in assay [4] was “inactive” throughout.
Consider `Cc1nc(N2CCOCC2)c2nc(-c3ccccc3)n(CCN3CCCC3)c2n1`, for which, in assay [5], the outcome was inactive. The Potency result in assay [6] and in assay [4] was “inactive” throughout.
Regarding `Cc1ccc(S(=O)(=O)Nc2cnccc2C(=O)Nc2ccc(-n3cncn3)cc2)cc1`, the compound was called inactive in assay [1]. The Potency result in assay [2] and in assay [4] was “inactive” in each case.
As for `N#Cc1cccc(S(=O)(=O)Nc2cnccc2C(=O)Nc2nc(-c3ccccc3)cs2)c1`, the result in assay [1] was inactive. The Potency result in assay [2] and in assay [4] was “inactive” each time. Moreover, the Potency in assay [3] was 2.17 µM (active).
As to `Cc1ccc(-c2cc(C(=O)Nc3cccc(Cl)c3)c3ccccc3n2)cc1C`, the compound was called inactive in assay [1]. The Potency result in assay [2] and in assay [4] was “inactive” each time.
Regarding `CCCCNc1nc(C)nc2c1nc(-c1ccccc1)n2CCCCN(CC)CC`, in assay [5], the call was inactive. Also, the Potency entry in assay [6] and in assay [4] was “inactive” throughout.
As to `CCCCCC1CCC(C(=O)Nc2ccc(S(=O)(=O)Nc3nccs3)cc2)CC1` (centres undefined), in assay [1], the outcome was inactive. The Potency entry in assay [2] and in assay [4] was “inactive” each time. Also, the Potency in assay [3] was 4.32 µM (active) and 3.85 µM (active).
Regarding `Cc1ccc(-c2cc(C(=O)Nc3ccccn3)c3ccccc3n2)cc1C`, the compound was called inactive in assay [1]. Further, the Potency result in assay [2] and in assay [4] was “inactive” in each case.
On to `Cc1ccc([S+](=O)([O-])n2cc(-c3ccc(-c4ccccc4)cc3)c3ccccc32)cc1`, for which the outcome in assay [1] was inactive. The Potency entry in assay [2], in assay [3] and in assay [4] was “inactive” in each case.
For the compound `CCS(=O)(=O)N1CCC(C(=O)Nc2ccc(S(=O)(=O)Nc3nccs3)cc2)CC1`, the compound was classed as inactive in assay [1]. Moreover, the Potency entry in assay [2] and in assay [4] was “inactive” throughout.
`Cc1ccc(S(=O)(=O)Nc2cnccc2C(=O)Nc2ccccc2)cc1`: the outcome in assay [1] was inactive. Besides, the Potency entry in assay [2] and in assay [4] was “inactive” each time.
Turning to `O=C(Nc1ccc(S(=O)(=O)Nc2nccs2)cc1)C1CCC2(CC1)CC2`, in assay [1], the result was inactive. For the same compound, the Potency entry in assay [2] and in assay [4] was “inactive” each time.
On to `O=C(Nc1nc(-c2ccccc2)cs1)c1ccncc1NS(=O)(=O)c1cccnc1`, for which the call in assay [1] was inactive. Further, the Potency result in assay [2] and in assay [4] was “inactive” each time. Besides, the Potency in assay [3] is 2.73 µM (active).
As for `O=C(Nc1nc(-c2ccccc2)cs1)c1ccccc1S(=O)(=O)Nc1nccs1`, the call in assay [1] was inactive. Moreover, the Potency result in assay [2] and in assay [4] was “inactive” throughout. The Potency in assay [3] was 12.2 µM (active).
In the case of `Cc1ccc(S(=O)(=O)Nc2cnccc2C(=O)Nc2nc(-c3ccc(-c4ccccc4)cc3)cs2)cc1`, the result in assay [1] was inactive. The Potency in assay [2] was 20.9 µM (active); in assay [3], 2.17 µM (active). Further, the Potency entry in assay [4] is “inactive”.
Consider `O=S(=O)(Nc1nc(CN2CCOCC2)nc2sc3c(c12)CCCC3)c1ccc2ccccc2c1`, for which, in assay [1], the call was inactive. In addition, the Potency entry in assay [2] and in assay [4] was “inactive” throughout. In addition, the Potency in assay [3] is 24.3 µM (active).
On to `O=C1CC(c2ccccc2)Cc2[nH]c(=O)c(-c3nc(-c4ccc(F)cc4)cs3)cc21` (centres undefined), for which the compound was classed as inactive in assay [1]. Further, the figures for the Potency in assay [2] and in assay [3] were 4.18 µM (active) and 17.2 µM (active), respectively. For the same compound, the Potency result in assay [4] was “inactive”.
On to `CC(C)C1CCC(C(=O)Nc2ccc(S(=O)(=O)Nc3nccs3)cc2)CC1` (centres undefined), for which, in assay [1], the outcome was inactive. Besides, the Potency result in assay [2] and in assay [4] was “inactive” throughout. The Potency in assay [3] was 10.9 µM (active).
As to `Cc1ccc(S(=O)(=O)Nc2cnccc2C(=O)Nc2nc(-c3ccncc3)cs2)cc1`, the call in assay [1] was inactive. Moreover, the Potency entry in assay [2] and in assay [4] was “inactive” in each case. Further, the Potency in assay [3] was 15.3 µM (active).
For `Cc1ccc(S(=O)(=O)Nc2ccccc2C(=O)Nc2nc(-c3ccc(Cl)cc3)cs2)cc1`, in assay [1], the result was inactive. Also, the Potency in assay [2] is 8.33 µM (active); in assay [3], 1.93 µM (active). Besides, the Potency result in assay [4] was “inactive”.
For `Cc1ccc(-c2cc(C(=O)Nc3ccc(C(=O)O)cc3)c3ccccc3n2)cc1C`, the compound was called inactive in assay [1]. The Potency result in assay [2] and in assay [4] was “inactive” throughout. The Potency in assay [3] is 21.7 µM (active).
With `O=C(Nc1ccc(S(=O)(=O)Nc2nccs2)cc1)c1cccnc1`, the call in assay [1] was inactive. Besides, the Potency result in assay [2], in assay [3] and in assay [4] was “inactive” in each case.
`Cc1ccc([S+](=O)([O-])n2cc(Cc3ccc(-c4ccccc4)cc3)c3ccccc32)cc1`: the call in assay [1] was inactive. Moreover, the Potency result in assay [2], in assay [3] and in assay [4] was “inactive” throughout.
As to `O=S(=O)(Nc1nc(CN2CCOCC2)nc2sc3c(c12)CCC3)c1ccc2c(c1)OCCO2`, the compound was classed as inactive in assay [1]. The Potency entry in assay [2], in assay [3] and in assay [4] was “inactive” throughout.
Regarding `O=C(Cc1ccccc1)Nc1ccc(S(=O)(=O)Nc2nccs2)cc1`, the compound was called inactive in assay [1]. Further, the Potency entry in assay [2], in assay [3] and in assay [4] was “inactive” in each case.
In the case of `O=C(O)c1cccc(S(=O)(=O)Nc2nccs2)c1`, in assay [1], the compound was classed as inactive. The Potency entry in assay [2], in assay [3] and in assay [4] was “inactive” in each case.
